{
  "source": "PubChem BioAssay (NCI)",
  "note": "About 83,000 compounds went through this panel and 20% of them were active in at least one assay; those are over-represented in the sample as a whole.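 Percent growth is the endpoint: 0 to 100 indicates growth inhibition (40 means 60% inhibition), 0 means no net growth, and negative values indicate cell death.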 Values without a mark were called inactive. Active and inactive are the calls of the source. How the source made its calls: active means growth percent below 10; inactive means the rest.",
  "data": [
    {"tested_on": "MDA-MB-468 breast", "experiment": "NCI-60 one-dose screen, 48 h (100 = growth as untreated, 0 = no growth, -100 = all killed)", "conditions": "10 µM unless noted", "values": [
      {"smiles": "CC(=O)[C@@H]1CC[C@]2(CO)CC[C@]3(C)[C@H](CC[C@@H]4[C@@]5(C)CCCNC(C)(C)[C@@H]5CC[C@]43C)[C@@H]12", "growth": "106%"},
      {"smiles": "FC(F)(F)c1nn[nH]n1", "growth": "99%"},
      {"smiles": "CCCCCCCCCCCCCCCCC(=O)O", "growth": "102%"},
      {"smiles": "COc1ccc(/C=C(\\C(=O)NCc2cccnc2)S(=O)(=O)c2ccccc2)cc1OC", "growth": "1.86% (active)"},
      {"smiles": "C=C(C)[C@@H]1CC[C@]2(COS(C)(=O)=O)CC[C@]3(C)[C@H](CC[C@@H]4[C@@]5(C)CCCNC(C)(C)[C@@H]5CC[C@]43C)[C@@H]12", "growth": "49.9%"},
      {"smiles": "Cc1cc(O)c(C(C)(C)C)cc1Sc1cc(C(C)(C)C)c(O)cc1C", "growth": "67.2%"},
      {"smiles": "c1ccc(CCNc2ncnc3[nH]ncc23)cc1", "growth": "70.9%"},
      {"smiles": "NC(=S)N/N=C/c1ccc(OC(=O)COc2cc(Cl)c(Cl)cc2Cl)cn1", "growth": "-0.374% (active)"},
      {"smiles": "O=C1C2=C(C(=O)c3c(O)cccc31)C(c1ccco1)c1sc(=O)[nH]c1S2", "note": "(centres undefined)", "growth": "7.85% (active)"},
      {"smiles": "CCCCCC(=O)OCCC1CCCCC1", "growth": "99%"},
      {"smiles": "COC(=O)c1c2c(c(C)[n+]([O-])c1C)C(=O)C=C(NCc1ccc(OC)cc1)C2=O", "growth": "-61% (active)"},
      {"smiles": "CCN(CC)c1ccc(/C=C2\\Oc3ccc(O)c(I)c3C2=O)cc1", "growth": "61.6%"},
      {"smiles": "COc1cc(CNC(=O)Cc2ccccc2[N+](=O)[O-])ccc1OCC(=O)NO", "growth": "98.7%"},
      {"smiles": "CN1CCN(Cc2ccc(NC(=O)c3cncc(C#Cc4cnc5ccc(OCC(F)F)nn45)c3)cc2C(F)(F)F)CC1", "growth": "-65.5% (active)"}
    ]}
  ]
}
